# Results filed as inconclusive are left out. Unmarked numbers belong to inactive results. The source made the active and inactive calls. The call rests on the fitted dose curve; in most records, active means well fitted cell-killing curve with a large enough effect; inconclusive means small, poorly fitted or top-dose-only effect; inactive means no such curve, though single readings can be large or run the other way.
# Assay: qHTS of pediatric cancer cell lines to identify multiple opportunities for drug repurposing: Primary screen for SK-N-SH cells (AID 1347098); further: nearly all actives have a fitted effect of over 65% in size
# Conditions: SK-N-SH viability, CellTiter-Glo luminescence, 48 h; series mostly up to 57 µM; activity change, negative = cytotoxic: at the top concentration
# Description: Drug repurposing or repositioning has been offered as a strategy for drug development in oncology programs. This approach has special potential for childhood cancers and other rare or orphan diseases, where the expected return on new drug development has been a disincentive to pharmaceuticals.
# In this project we exploit the poly-pharmacology of drugs to discover new indications via phenotypic screening of a panel of 19 well-characterized cell lines derived from solid tumors seen in children and adolescents. The goal is to identify approved drugs with previously unrecognized anticancer properties that has the potential to reveal new mechanisms and biological processes involved in carcinogenesis or drug resistance. We employed a titration-based paradigm (quantitative high-throughput screening or qHTS), where all compounds were tested at multiple concentrations for their effect on cell viability. Concentration-response curves (CRCs) were derived directly from the primary screen, and both potency and efficacy values were used to identify compounds with robust bioactivity profiles. We screened the NIH Chemical Genomics Center (NCGC) Pharmaceutical Collection (NPC) and Mechanism Interrogation Plate (MIPE) small molecule collections of approved and investigational compounds against these cell lines; and measured metabolically active cells after 48 hours of compound treatment as a proxy for cell viability.
# Assay Submitter: Nathalia J. Martinez, National Center for Advancing Translational Sciences, National Institutes of Health, Rockville, MD, USA; email: natalia.martinez@nih.gov
# [1] Shen, M et al. Quantitative high-throughput phenotypic screening of pediatric cancer cell lines identifies multiple opportunities for drug repurposing. Oncotarget 2017 Dec 19;9(4):4758-4772. PMID 29435139.
# The cells were obtained from University of North Carolina (UNC), Pediatric Preclinical Testing Program (PPT), and Coriell Institute (CI).
# qHTS cell viability assay:
# Cells were assayed in growth media at a density of 500-1,000 cells/well. Five microliters of cells were dispensed into 1,536-well, white, solid-bottom, TC-treated plates (Greiner Bio One) using a multidrop dispenser and incubated at 37 degrees C, 5% CO2, under a humidified atmosphere for 5 hours. Twenty-three nanoliters of compounds and controls (neutral control DMSO or positive control bortezomib at final concentration of 2.3 µM) were subsequently transferred by Kalypsys pintool. For primary screens, the MIPE collection was tested at 11-point dilutions (final concentrations range from 0.78 nM to 46 µM) and the NPC collection at 8-point dilutions (final concentrations range from 0.59 nM to 46 µM). Compounds tested in follow-up screens were assayed at 11-point dilutions. Cells were incubated for 48 hours, followed by addition of 3 µL of CellTiter-Glo (Promega). After a 15 min incubation at room temperature, samples were analyzed for luminescence intensity using a ViewLux High-throughput CCD imager equipped with clear filters.
# On the % scale 0 is the no-effect control and ±100 the full control effect; potency means the concentration at half of the fitted maximal effect.
Structure (SMILES),"activity change, negative = cytotoxic [%]",Potency
O=C(NC1CCN(CCc2c[nH]c3ccccc23)CC1)c1ccccc1,-17.6,–
O=C(Nc1ncc([N+](=O)[O-])s1)c1cccs1,–,24.4 µM (active)
CCc1oc2ccccc2c1C(=O)c1cc(I)c(O)c(I)c1,-15.4,–
N#C/C(=C1\SCC(c2ccccc2Cl)S1)n1ccnc1 (stereo not given),-4.22,–
COc1ccc(C(=O)c2ccccc2)c(O)c1,-23.4,–
NCc1ccccc1Sc1ccccc1CO,-16.7,–
CCCN(CCC)S(=O)(=O)c1ccc(C(=O)O)cc1,-9.12,–
Oc1c(Cl)cc(Cl)c(Cl)c1Cc1c(O)c(Cl)cc(Cl)c1Cl,–,12.2 µM (active)
CC[N+](C)(CC)CCOC(=O)C(O)(c1ccccc1)C1CCCCC1 (stereo not given),1.1,–
CC(C)Nc1cccnc1N1CCN(C(=O)c2cc3cc(NS(C)(=O)=O)ccc3[nH]2)CC1,-20.7,–
Clc1cccc(C(c2ccc3nc[nH]c3c2)n2ccnc2)c1 (stereo not given),-5.56,–
CCCCN=C(N)N=C(N)N,-12.4,–
O=C1C(CCS(=O)c2ccccc2)C(=O)N(c2ccccc2)N1c1ccccc1 (stereo not given),-6.2,–
O=C(O)c1ccc(S(=O)(=O)N(Cl)Cl)cc1,7.41,–
Cn1c(=O)c2[nH]c(Br)nc2n(C)c1=O,-5.7,–
NC(=S)N/N=C/c1cccnc1,-9.23,–
Nc1nc(N)c(-c2ccccc2)s1,-4.65,–
C[N+]1(C)CCC(=C(c2ccccc2)c2ccccc2)CC1,-6.53,–
CC(C)(C)NCC(O)COc1cccc2c1C[C@H](O)[C@H](O)C2 (stereo not given in full),5.39,–
CCOC(=O)c1ccc(N)cc1,2.16,–

Structure (SMILES),"activity change, negative = cytotoxic [%]",Potency
CC(C)n1c(/C=C/[C@@H](O)C[C@@H](O)CC(=O)O)c(-c2ccc(F)cc2)c2ccccc21,–,3.44 µM (active)
CCCCCCCCOc1ccc(C(=O)c2ccccc2)c(O)c1,1.03,–
NS(=O)(=O)c1cc2c(cc1Cl)NC(CC1CCCC1)NS2(=O)=O (stereo not given),-3.61,–
Cc1c[nH]c2ccccc12,-4.85,–
OC(C#CCN1CCCC1)(c1ccccc1)c1ccccc1,-12.1,–
C[N+]1(CC2COC(c3ccccc3)(C3CCCCC3)O2)CCCCC1 (stereo not given),-8.68,–
CCCCC(CC)COC(=O)/C=C/c1ccc(OC)cc1 (stereo not given),-0.259,–
NCCNc1cccc2ccccc12,-19.3,–
CCOc1ccc(NC(C)=O)cc1,-5.87,–
CCCCC(CC)COC(=O)c1ccc(N(C)C)cc1 (stereo not given),-7.67,–
COc1cc(NS(=O)(=O)c2ccc(N)cc2)ncn1,4.18,–
Cc1cc(CC(=O)O)c(C)n1-c1ccc(Cl)cc1,-21,–
Cc1cc(NS(=O)(=O)c2ccc(N)cc2)nc(C)n1,-13,–
Cc1cccc(C)c1NC(=O)c1ccccc1C(=O)O,-0.0044,–
OC[C@H]1O[C@@H]2O[C@H]3[C@H](O)[C@@H](O)[C@@H](O[C@H]4[C@H](O)[C@@H](O)[C@@H](O[C@H]5[C@H](O)[C@@H](O)[C@@H](O[C@H]6[C@H](O)[C@@H](O)[C@@H](O[C@H]7[C@H](O)[C@@H](O)[C@@H](O[C@H]8[C@H](O)[C@@H](O)[C@@H](O[C@H]1[C@H](O)[C@H]2O)O[C@@H]8CO)O[C@@H]7CO)O[C@@H]6CO)O[C@@H]5CO)O[C@@H]4CO)O[C@@H]3CO,-10.2,–
N#CCC(=O)NN,-3.58,–
CN1CCC[C@@H]1CCO[C@](C)(c1ccccc1)c1ccc(Cl)cc1,–,15.4 µM (active)
Cc1c(-c2ccccc2)oc2c(C(=O)OCCN3CCCCC3)cccc2c1=O,6.79,–
COc1ccccc1N1CCN(CCCCNC(=O)c2ccc(-c3ccc(C(C)=O)cc3)cc2)CC1,-46.5,–
Nc1ccc(S(=O)(=O)NCc2ccccc2)cc1,2.64,–
